Compounds with a hit are over-represented: about 2.2% of the library has one in this group of screens.
aSyn 5UTR inh: MLPCN primary screen, SNCA 5' untranslated region; hit rate 0.82% among 300,000; inhibition, % (tested at 7.5 µM); alpha-synuclein 5'UTR reporter, inhibitor activity; in the data active = inhibition above about 60%;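 also: H4 neuroglioblastoma cells stably carrying SNCA 5'UTR luciferase fusion; 0% = DMSO wells and 100% = positive control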
KLF5 inhibitor: suppresses KLF5 promoter-driven expression | DLD-1 KLF5 promoter-luciferase reporter, luminescence | inhibition, % at 5 µM | hit rate 0.23% among 290,000;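 active = inhibition above a per-plate limit of that plate's mean compound inhibition plus 3 SD, cut at about 60% in these data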;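 also: 0% = DMSO wells and 100% = LY294002 at 200 µM; higher means less KLF5 promoter-driven luciferase light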
BaF3 tox: reduces parental Ba/F3 cell viability, JAK2V617F counter-screen. CellTiter-Glo ATP luminescence. AID 1486. hit rate 1.1% among 220,000. inhibition, % at 5.6 µM;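 active = inhibition above a per-campaign cutoff, the mean inhibition of all tested compounds plus 3 SD, cut at about 27% in these data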;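 also: 0% = DMSO wells and 100% = JAK Inhibitor I control wells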
IEC-6 cytotox: kills IEC-6 intestinal cells in KLF5 counter-screen. IEC-6 cytotoxicity, luminescence viability. inhibition, % at 5 µM. hit rate 0.78% among 290,000; in the data active = inhibition above about 22%;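 also: 0% = plate median of test compound wells and 100% = cytotoxic reference compound wells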
APP 5UTR inh: APP translation inhibition; SH-SY5Y APP 5'UTR-luciferase reporter, luminescence; inhibition, % at 2 µM; hit rate 0.82% among 190,000;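 active = inhibition above a set limit, derived from the sample mean plus 3 SD, cut at about 45% in these data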
Ba/F3 V617F tox: reduce viability of Ba/F3 cells dependent on JAK2V617F; Ba/F3 EpoR-JAK2V617F viability, ATP luminescence; inhibition, % at 5.6 µM; hit rate 1.1% among 220,000; AID 1446;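 active = inhibition above the campaign mean plus 3 SD over all tested compounds, cut at about 24% in these data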;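 also: cytokine-independent growth of Ba/F3 cells driven by EpoR plus mutant JAK2; 0% = DMSO-treated cells and 100% = JAK inhibitor I control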
* marks the source's active call; other numbers are inactive results; x = not tested or not shown.

SMILES	aSyn 5UTR inh	KLF5 inhibitor	BaF3 tox	IEC-6 cytotox	APP 5UTR inh	Ba/F3 V617F tox
Cc1cc(C)n(-c2nc(NCCN(C)C)c3c4c(sc3n2)CCCC4)n1	116*	-25	-4	10	x	4
O=C(Nc1ccc(N2CCN(C(=O)c3cccs3)CC2)cc1)c1cccc(F)c1	-7	-1	x	5	x	x
Cc1ccc2nc(C)c(C(=O)NN=C3CCCCCC3)n2c1	-16	-9	2	9	84*	-1
COc1cccc(NC(=O)CSc2nc3ccccc3cc2Cc2ccccc2)c1	22	-6	0	-6	-5	-3
CN1CCN(c2ccccc2NC(=O)c2ccccc2F)CC1	-10	-8	1	-6	x	-3
CCOc1ccc(Nc2cc(C)c3ccccc3n2)cc1	-85	-27	x	2	x	x
COc1cccc(CSc2nc3ccccc3cc2C=O)c1	71*	31	36*	7	89*	50*
COc1ccc(CNC(=O)c2c(C)oc3c2C(=O)c2ccccc2C3=O)cc1	103*	-22	4	3	10	3
Cc1nc2ccc(CN(C)c3ccc(C(=O)N[C@@H](CCC(=O)O)C(=O)O)s3)cc2c(=O)[nH]1	103*	x	x	x	x	x
CC(=O)Nc1cc(C)nn1-c1nc(C)cc(C)n1	6	-6	-3	7	19	-5
COc1ccc(-c2cnnc(N/N=C/c3c(C)nn(-c4ccccc4)c3Cl)n2)cc1	11	10	5	6	62*	5
CC(=O)C1=C(O)C(=O)N(Cc2ccccc2)C1c1ccccc1F (configuration not stated)	3	-5	37*	-4	-14	1
CCOC(=O)/C=C1\CN(C(C)c2ccccc2)S(=O)(=O)c2ccccc21 (configuration not stated)	9	2	x	1	x	x
CN(Cc1nc(-c2cccs2)no1)CC(O)c1ccccc1 (configuration not stated)	-62	-30	7	1	-36	-2
CC(=O)Nc1sc(C)c(C)c1C(=O)OCC(=O)N(CC(C)C)c1c(N)n(Cc2ccccc2)c(=O)[nH]c1=O	77*	x	x	x	x	x
O=C(NNC(=O)C1CCN(c2ncccn2)CC1)c1ccc(Cl)cc1	6	3	90*	6	-23	5
O=c1c2ccccc2[nH]c(=S)n1Cc1cccnc1	-17	6	1	2	56*	-2
Clc1ccc(-n2nnnc2-c2ccccc2)cc1	x	-3	3	6	4	4
CCOC(=O)N1CCN(S(=O)(=O)c2ccc(C(=O)NNc3nc4ccc(Cl)cc4s3)cc2)CC1	67*	-11	3	5	3	-3
COc1ccc(C(=O)NC(=S)NNC(=O)c2cnccn2)cc1OC	90*	-13	6	-1	20	-4
O=c1cc(-c2c(F)c(F)c(F)c(F)c2F)oc2ccccc12	-39	-16	9	-2	13	0
Cc1cccc(C(=O)Nc2ccccc2C(=O)OCC(=O)Nc2ccc(C#N)cc2)c1	-100	-14	6	-7	-11	-3
O=C(Nc1ccc2oc(=O)ccc2c1)c1ccc(-c2cccc(Cl)c2)o1	14	-8	1	7	x	2
Cc1ncc(CO)c(/C=N/NC(=S)Nc2ccc(F)cc2)c1O	13	-41	4	-6	32	2
COc1ccc(N/N=C(/N=Nc2nc(C)cc(=O)[nH]2)c2ccccc2)cc1	85*	-71	4	2	-38	14
SMILES	aSyn 5UTR inh	KLF5 inhibitor	BaF3 tox	IEC-6 cytotox	APP 5UTR inh	Ba/F3 V617F tox
Cc1cc(SCC(=O)N/N=C/c2ccc(O)c(O)c2O)c(C)cc1Br	68*	27	-1	-5	6	-4
O=C(NC1=C(Nc2ccc(Cl)cc2)C(=O)c2ccccc2C1=O)c1ccccc1	-31	14	4	8	-7	-2
O=C1CCC(C(=O)N2CCCCO2)CN1Cc1ccc(Cl)cc1 (configuration not stated)	9	-10	x	1	x	x
O=C(Cn1cnc([N+](=O)[O-])c1)Nc1ccccc1C(F)(F)F	-11	5	x	2	x	x
CCN1C/C(=C/c2cccc([N+](=O)[O-])c2)C(=O)/C(=C/c2cccc([N+](=O)[O-])c2)C1	x	1	5	-7	94*	0
COc1cc(C(=O)Oc2ccc(/C=N/NC(=O)c3ccncc3)cc2)cc(OC)c1OC	7	-18	x	-4	x	x
CN(C)S(=O)(=O)Oc1ccc(C(=O)Nc2ccc([N+](=O)[O-])cc2)cc1	-5	-9	2	11	-44	1
CC(=O)Cn1ncc(Br)c(Br)c1=O	-87	-33	-3	102*	97*	5
O=C(Cn1c(-c2ccccc2)c[n+]2ccsc12)c1ccc([N+](=O)[O-])cc1	-50	-44	15	2	-33	5
Cc1cc(NC(=O)CSc2nnc(C3CC3)n2N)c([N+](=O)[O-])cc1C	5	-5	81*	1	0	2
CN(C)c1ccc(CCc2ccc(N)cc2)cc1	84*	x	x	x	x	x
CC1CCC(NC(=O)CC(NC(N)=O)c2ccccc2Cl)CC1 (configuration not stated)	-8	-26	x	-2	x	x
Cc1ccc(N2CC(C(=O)Nc3ccc(S(=O)(=O)Nc4ncccn4)cc3)CC2=O)cc1C (configuration not stated)	-1	-3	x	-2	x	x
CCC(C)C(NC(=O)c1ccc(Cl)cc1)C(=O)Nc1cccnc1 (configuration not stated)	-19	14	6	-4	-15	3
CC(=O)N1/C(=C/c2ccc(N(C)C)cc2)C(=O)c2ccccc21	-48	21	-8	21	81*	2
COc1ccc2[nH]c(=O)c(CN(C(=O)c3cccnc3)c3ccc(C)c(C)c3)cc2c1	-3	-22	0	6	x	0
CCN(CC)CCNC(=O)c1ccc(Cl)c(S(=O)(=O)Nc2ccccc2OC)c1	9	5	2	2	-9	1
Cc1ccc(NC(=O)CSCC(=O)Nc2ccccc2N2CCCCC2)cc1	17	x	x	x	x	x
CCOc1ccc(CCNC(=O)CN2C(=O)c3cccnc3Oc3ccc(Cl)cc32)cc1	13	-17	x	-6	x	x
CCN(CC)c1ccc(/C=N/NC(=O)c2ccco2)cc1	-39	-64	10	9	49*	6
CC(C)(C)C(=O)/C(=C/c1ccncc1)n1cncn1	-58	14	75*	22	58*	91*
Cc1ccc(C#N)c(SCc2nnc(-c3ccc(Cl)cc3)o2)n1	90*	-72	6	-5	-30	-2
COc1cc(C2C(C#N)=C(N)Oc3cc(N(C)C)ccc32)cc2c1OCO2 (configuration not stated)	59	-33	12	1	97*	4
CCCn1c(SCC(=O)NNC(=O)c2ccc(C)cc2)nnc1C(C)C	0	-34	x	-1	x	x
Cn1c(=O)c2c(nc(NCc3cccnc3)n2Cc2ccc(Cl)cc2)n(C)c1=O	22	2	52*	23*	-1	50*
CCOc1ccc(C(=O)Nc2cc(C)ccn2)cc1	65*	44	9	12	-186	8
O=C(c1cc([N+](=O)[O-])ccc1N1CCOCC1)N1CCCCC1	-11	-12	12	8	-7	4

High-throughput results as filed in PubChem BioAssay.
